# Experiments:
# [1] = molecular target: T1, Aspartate--tRNA(Asp/Asn) ligase (Mycobacterium tuberculosis (strain ATCC 25618 / H37Rv)) (UniProt P9WFW3); test: Assay for Asp RNA synthetase-1 from Mycobacterium tuberculosis; format: functional; design: scale not given: direction of the effect not stated beside the values; details: 30 µM; also: in the data most compounds retested in dose-response had high values
# T1 sequence (whole entry): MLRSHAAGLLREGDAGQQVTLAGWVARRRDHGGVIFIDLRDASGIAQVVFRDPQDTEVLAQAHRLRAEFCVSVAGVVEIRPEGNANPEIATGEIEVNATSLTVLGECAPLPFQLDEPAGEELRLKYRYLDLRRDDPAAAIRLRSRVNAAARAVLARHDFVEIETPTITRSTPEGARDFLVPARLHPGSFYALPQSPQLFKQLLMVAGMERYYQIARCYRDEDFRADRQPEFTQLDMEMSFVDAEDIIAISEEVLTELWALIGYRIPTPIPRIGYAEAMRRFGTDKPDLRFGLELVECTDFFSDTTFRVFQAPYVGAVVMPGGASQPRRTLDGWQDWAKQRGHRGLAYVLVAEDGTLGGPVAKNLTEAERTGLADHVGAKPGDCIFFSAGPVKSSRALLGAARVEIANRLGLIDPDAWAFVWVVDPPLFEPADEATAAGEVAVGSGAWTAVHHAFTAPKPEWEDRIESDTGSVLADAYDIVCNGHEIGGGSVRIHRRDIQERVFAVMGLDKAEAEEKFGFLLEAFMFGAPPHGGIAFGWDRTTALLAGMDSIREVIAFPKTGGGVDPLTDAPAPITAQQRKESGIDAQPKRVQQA
# [2] = molecular target: Shiga toxin 2 (Escherichia coli O157:H7) (UniProt P09385+P09386); test: E. coli 0.157:H7 Shiga Toxin SOP - stx2 screening assay; format: functional; design: scale not given: direction of the effect not stated beside the values; details: 30 µM
Structure (SMILES),Percent Effect [1] [%],Percent Effect [2] [%]
Cn1cc(C[C@H]2[C@H](N3CCOCC3)CCN2C(=O)c2ccco2)cn1,-2.37,-0.123
CCN1CC2(CC1=O)CN(Cc1ccco1)CCN(C(=O)N(C)C)C2 (configuration not stated),-2.71,-10.3
c1csc(-c2nc(CN3CCOC(Cn4cncn4)C3)co2)c1 (configuration not stated),21.8,19.9
CN1CC(=O)N(c2cccc(F)c2)CC12CCNC2 (configuration not stated),-4.35,-4.44
Cc1cc(C)cc(OCC(=O)NC2CCN(S(C)(=O)=O)CC2)c1,0.903,-16.4
Cc1cnn(C2CN(Cc3nc(C(C)(C)C)no3)C2)c1,-0.0303,-32.1
CCOC(CC)C(=O)NCCC(=O)N1CCN(c2ncccn2)CC1 (configuration not stated),1.17,-0.0687
COCC(=O)N1CC[C@@H]2CN(Cc3cccc(Cl)c3)S(=O)(=O)[C@@H]2CC1,3.55,-12.7
Cc1cc(CN(C)C(=O)C2CCCN(C(=O)c3ccc(Cl)cc3)C2)no1 (configuration not stated),8.83,-26.7
CN1C(=O)C(C)(C)COc2cc(NS(=O)(=O)Cc3ccccc3)ccc21,-4.77,14.9
CC(C)c1n[nH]c(C2CN(Cc3nnc(C4CC4)o3)CCO2)n1 (configuration not stated),-2.26,0.109
CC(Cn1ccnc1)NC(=O)NCCc1ccccn1 (configuration not stated),-8.15,-8.89
CS(=O)(=O)N1CCC(C(=O)NC(Cc2ccsc2)c2nccs2)CC1 (configuration not stated),-5.91,16.3
CC(C)CCN1CCN(Cc2nc(C3CC3)no2)CC1,0.0141,-32
CCn1nnc2c1C(COC)CN(C(=O)COc1ccccc1)C2 (configuration not stated),-1.42,-31.2
CN(C)[C@H]1CCCCN(C(=O)CCc2csc(N)n2)C1,-1.18,3.47
CCC(=O)N1CCN(Cc2cc(-c3ccncc3)nn2C)CC1,-0.849,-10.7
Cc1nc(NCc2ccc(C)o2)cc(C(=O)N2CCOCC2)n1,12.5,-16.9
O=C(c1cccc(=O)[nH]1)N(Cc1ccsc1)CC1CCCO1 (configuration not stated),0.0781,-11.1
CN(C)C(=O)CS(=O)(=O)Cc1cc(Cl)c2c(c1)OCCCO2,4.36,29.6
Cc1noc(C)c1-c1cccc(CC2CCN(C(=O)c3cc[nH]n3)C2)n1 (configuration not stated),-1.22,4.37
COc1cc(CNC(=O)NCc2c(C)cc(C)[nH]c2=O)ccc1C,-3.59,-4.18
CN(C)C(=O)[C@H]1C[C@@H]2CN(S(=O)(=O)Cc3ccccc3)C[C@H]1O2,3.99,-3.49
Cc1nc(CN2CCCC(NCCOc3ccccc3)C2)no1 (configuration not stated),-8.02,-0.215
O=C(c1cnccn1)N1CCN(Cc2ccncc2)c2ncccc2C1,0.815,-1.31
CN1CCN(CC2CC2)C(=O)c2cnc(N3CCCCC3)nc21,3.69,-8.64

Structure (SMILES),Percent Effect [1] [%],Percent Effect [2] [%]
Cc1cc(C)c(CNC(=O)N(C)Cc2sccc2C)c(=O)[nH]1,2.05,33.8
Fc1ccc(CNCC2OCCc3cn(CC4CC4)nc32)cc1 (configuration not stated),-2.61,-6.8
CC1CCN(CCNC(=O)c2ccccc2N2CCOCC2)CC1,2.6,-16.9
Cn1nc(CNC(=O)NCc2ccc(Cl)cc2)c2c1CCOC2,1.91,-9.65
CC(C)c1noc(C(C)N2CCN(CCN3CCCC3=O)CC2)n1 (configuration not stated),1.45,17.6
CC(NC(=O)N1CCCN(Cc2cccs2)CC1)c1cccnc1 (configuration not stated),-7.21,15.3
Cc1nn(C)c2c(N3CCN(C(=O)NC4CCCCC4)CC3)ncnc12,-5.2,-44.8
COC[C@@]12CCO[C@@H]1CCN(Cc1ccccc1F)C2,0.843,-24.5
Cc1ncsc1C(=O)NCCOc1ncc(Cl)cc1Cl,3.06,-33.3
CNC(=O)c1cc2c(nc1NCC1CC1)CCN(c1ccncn1)CC2,-4.09,-30.7
Cc1cc(CN2CCN(C(=O)NC(C)c3cccnc3)CC2)on1 (configuration not stated),-1.43,24.6
COC(=O)C(NC(=O)c1ccco1)c1cc(F)ccc1F (configuration not stated),-3.92,7.37
CN(CC(F)(F)F)C(=O)C1CSCN1C(=O)OC(C)(C)C (configuration not stated),2.82,-9.84
NC(=O)N1CCC2(CC1)CN(Cc1cccnc1)C(=O)CO2,0.66,-1.38
CCc1c(C)nn(CCNC(=O)C2CCCN(C(=O)N(C)C)C2)c1C (configuration not stated),-4.11,20
O=C1CC(c2cccnc2)C2(CCN(C(=O)c3ccncc3)CC2)N1 (configuration not stated),-5.73,7.39
COc1cnc(C2(O)CCN(C(=O)c3ccncc3)CC2)c(OC)n1,-2.63,-1.51
Cc1cnn(CC2CN(Cc3cccc(C(=O)N(C)C)c3)CCO2)c1 (configuration not stated),2.43,-24.4
COCCN(Cc1ccc(F)cc1Cl)C(=O)c1ccncc1,-5.35,12
Cc1ccc(NC(=O)NC(C)c2nc[nH]n2)cc1 (configuration not stated),4.39,5.92
Cc1cc(C)n(C2CCCN(C(=O)CCCNc3ncccn3)C2)n1 (configuration not stated),-5.54,-43.3
CC(C)c1ccc(C(O)Cn2c(=O)c(C#N)cn(C3CC3)c2=O)cc1 (configuration not stated),2.61,14.3
O=C1COC2(COCCN(Cc3ccsc3)C2)CN1c1ccc(F)cc1 (configuration not stated),2.55,-4.46
Cc1ccc(C2C3=C(COC3=O)Nc3[nH]nc(C)c32)cc1C (configuration not stated),-4.73,-11.4
COCc1nc(C(=O)N2CCCCC2Cn2cccn2)cs1 (configuration not stated),1.01,16.6
Cc1cnn(CC2CCCN2C(=O)c2ccc(C(N)=O)cn2)c1 (configuration not stated),-2.92,11.5

Structure (SMILES),Percent Effect [1] [%],Percent Effect [2] [%]
CNS(=O)(=O)c1cccc(CNc2nccc(C(F)(F)F)n2)c1,3.75,4.67
Cc1nnc(NCc2cccnc2N(C)C)c(C#N)c1C,0.728,0.124
CN(Cc1cn2c(n1)CN(C1CCOC1)CC2)Cc1ccco1 (configuration not stated),4.4,-24.2
COC(=O)CCNC(=O)C1CC(=O)N(C2CCCC2)C1 (configuration not stated),0.859,-13.4
Cc1nn(C)c(Cl)c1C1CCCN1C(=O)c1cc[nH]n1 (configuration not stated),3.04,-8.07
c1cc2nccc(CC3CCCN(Cc4ncc[nH]4)CC3)c2cn1 (configuration not stated),5.02,-54.1
CCC(CC)c1cc(CNC(=O)N2CCOCC2CC)on1 (configuration not stated),-2.19,9.7
CSCc1cccc(S(=O)(=O)NCCCO)c1,13.1,-26.7
CC(=O)Nc1ncc(S(=O)(=O)Nc2ccc(F)cc2F)s1,2.53,-38.5
Fc1ccc(-c2nnc(CN3CCn4c(nnc4C4CC4)C3)o2)cc1,3.19,-26.1
Cc1cncc(C2CCCN(Cc3cccn3C)C2)n1 (configuration not stated),0.162,10.2
Cc1oc(-c2ccsc2)nc1CC(=O)NCCS(C)(=O)=O,12.7,-25.4
Cc1ccc(OCCC(=O)NC2CCc3nc(C)cn3C2)cc1 (configuration not stated),3.86,-17.6
O=C(Nc1ccccn1)C1=NN(c2ccccc2)C(=O)CN1,0.657,-27.9
CC(C(=O)NCCCn1ccnc1)n1cc(Br)cn1 (configuration not stated),3.33,-54.3
Cn1ncc2c1C(COCC1CC1)CN(Cc1ccc(F)cc1)C2 (configuration not stated),-2.09,-5.43
CNS(=O)(=O)c1cccc(C(C)NCc2ccccc2)c1 (configuration not stated),-1.42,-14.4
Cc1nc(Nc2nnc(C)s2)cc(C2CCCN2C)n1 (configuration not stated),2.4,-26.6
c1csc(CN2C[C@@H]3OCCN(CC4CCCO4)[C@@H]3C2)c1 (some centres not stated),-2.14,7.71
Cc1csc(Nc2cc(C3CCCCN3C)nc(C)n2)n1 (configuration not stated),-2.66,-11.8
Cn1ccc2ccnc(CC3CN(C(=O)C4CCC(F)(F)CC4)C3)c21,0.551,-23.1
COc1ccccc1S(=O)(=O)Nc1ccc2c(C(=O)O)c[nH]c2c1,3.46,12.9
CN(C)C(=O)N1C[C@@H]2CC[C@H](C1)N(Cc1ccc3nsnc3c1)C2,6.27,-56.9
COCCN1C(=O)[C@]2(CC[C@@H]3CN(C(=O)NCC(C)C)C[C@@H]32)N=C1C,-3.99,-11.7
CC(=O)N1CCC(Oc2ccc(Cl)cn2)CC1,-6.73,-4.66
COc1cccc2c1ccn2CCNC(=O)C(C)C,6.33,-17

Structure (SMILES),Percent Effect [1] [%],Percent Effect [2] [%]
Cc1cc(NC(=O)NCC2CCOC2)no1 (configuration not stated),-7.54,-24.3
Cc1cc(CN2CCN(C(=O)NCc3ccc(C)s3)CC2)no1,-8.25,0.0703
CCOCCCNC(=O)c1ccccc1S(C)(=O)=O,-2.28,0.226
CC1CCN(S(=O)(=O)NCc2ccccc2Cn2cncn2)CC1,-6.51,4.16
CN(C)C(=O)N1C[C@@H]2CCCO[C@@H]2[C@H](N(C)Cc2ccco2)C1,-1.32,-18.8
c1ccc(-c2ccc3nc(C4CCN(CC5CC5)CC4)nn3c2)cc1,1.41,-51.6
Cc1ccc(N2CCCC(NCC(=O)NCC3CC3)C2)nn1 (configuration not stated),-5.2,-32.6
Cc1csc2ncc(-c3ccnc(N4CCN(C)CC4)n3)c(=O)n12,1.78,-20.6
COc1ccc(CN2CCC3(CC(Nc4ccncn4)C3)C2)c(OC)c1 (configuration not stated),-0.368,-11.8
CC(Oc1ccccc1C(F)(F)F)C(=O)NCC(N)=O (configuration not stated),-3.56,11.5
Cc1noc(NC(=O)c2ccc(Br)cc2)n1,-2.92,54.5
CCCN1CCN(C(=O)c2cnccn2)[C@H]2CS(=O)(=O)C[C@H]21,-3.33,-11.3
COc1c(C2CCCN2C(=O)Cc2c(C)noc2C)c(C)nn1C (configuration not stated),-3.25,6.14
Cc1cccc2c1OCCC2NCc1c(C)nn(C)c1N(C)C (configuration not stated),0.256,28.5
Cc1nnc(Nc2cccc(C3CCN(CCO)CC3)n2)s1,-2.1,2.64
COc1cccc(-n2nnc(C(=O)N3CCNC(=O)C3)c2C)c1,-6.06,-7.95
CCN(c1ccc(C(=O)N2CCCC(C)C2)cc1)S(=O)(=O)CC (configuration not stated),-3.34,-10.8
CN(Cc1cc2c(cc1OC(F)F)OCO2)Cc1nccn1C,3.96,2.09
COCc1noc(C2(c3ccc(Br)cc3)CCOCC2)n1,0.524,-0.633
CN(CC1(O)CCCCC1)C1CCCN(Cc2noc(C3CC3)n2)C1 (configuration not stated),-2.39,23.8
O=C(c1cscn1)N1C[C@@H]2[C@@H](C1)OCC(=O)N2CC1CCCC1,4.1,-48.6
COCC1CC2(CCN(C(=O)c3cccn3C)CC2)CN1C(C)C (configuration not stated),-3.53,-6.37
Cn1c(Cn2ccnc2)nnc1C1CCCN(C2CCCCC2)C1 (configuration not stated),-2.02,-14.9
